Each structure is given as a SMILES string. The campaign covered roughly 1,600 compounds. About 410 (26%) were called active. The sample as a whole holds a higher share of actives than the screen did. A number with no mark means an inactive call.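 How the source made its calls: active means mean inhibition over triplicates above the low-control well mean plus 3 SD, set per campaign (cut at about 13% in these data); inactive means the rest.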

The experiment is described as follows: forskolin-stimulated cAMP inhibition in U2OS – cell-based, TR-FRET, triplicate, counter-screen for MC4R biased antagonist project (AID 602193).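 Further: signal is single emission at 671 nm which falls as cellular cAMP rises; 0% = forskolin-stimulated wells and 100% = buffer without forskolin.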 As to conditions: parental U2OS, LANCE TR-FRET, at 6.5 µM, hits give high values. A general note: Time-resolved FRET reads energy transfer from a long-lived donor to a nearby acceptor.
With `Cc1cccc(N2C(=O)NC(=O)/C(=C\c3cnn(-c4ccccc4)c3)C2=O)c1`, the inhibition (in general, how much of the control response was suppressed) was 14.2% (active). To `COc1cccc(N2C(=O)NC(=O)/C(=C\c3ccc([N+](=O)[O-])s3)C2=O)c1` belongs 0.64%.

(Values after PubChem BioAssay AID602193 (The Scripps Research Institute Molecular Screening Center, 2012).)
